Records with an inconclusive call do not appear. The source made the active and inactive calls. Calls follow the shape of the dose curve; as a rule, active = well fitted activation curve with a large enough effect; inconclusive = small, poorly fitted or top-dose-only effect, or effect the other way; inactive = flat fitted curve, though single readings scatter.

Pyruvate kinase PKM (Homo sapiens), sequence (P14618 whole entry, looked up, canonical isoform): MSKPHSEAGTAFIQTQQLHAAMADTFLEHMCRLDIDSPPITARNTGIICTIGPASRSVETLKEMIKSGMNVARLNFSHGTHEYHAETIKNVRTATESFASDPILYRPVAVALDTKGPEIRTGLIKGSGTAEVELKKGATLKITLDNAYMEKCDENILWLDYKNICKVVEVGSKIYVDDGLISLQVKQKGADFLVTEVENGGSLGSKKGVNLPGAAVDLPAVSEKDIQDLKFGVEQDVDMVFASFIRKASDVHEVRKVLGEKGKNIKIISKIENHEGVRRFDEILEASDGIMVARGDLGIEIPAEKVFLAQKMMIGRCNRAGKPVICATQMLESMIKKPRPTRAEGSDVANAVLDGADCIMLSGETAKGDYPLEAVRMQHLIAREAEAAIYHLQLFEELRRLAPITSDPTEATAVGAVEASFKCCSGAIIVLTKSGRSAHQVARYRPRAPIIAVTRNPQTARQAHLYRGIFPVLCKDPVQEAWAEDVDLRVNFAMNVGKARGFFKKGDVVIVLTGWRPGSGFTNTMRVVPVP

In the experiment the target is Pyruvate kinase PKM (Homo sapiens) (UniProt P14618). As to the kind of experiment: Secondary assay for Activators of Human Pyruvate Kinase M2 isoform. To be noted: purified hPK-M2, LDH-coupled NADH fluorescence kinetic; series mostly up to 57.5 µM. The text has this:
Confirmatory assay NIH Chemical Genomics Center [NCGC] Matthew G. Vander Heiden, M.D., Ph.D. [Harvard Medical School, 77 Avenue Louis Pasteur, Boston, MA 02115] NCGC Assay Overview: Human pyruvate kinase muscle 2 (hPK-M2)enzyme was supplied as a highly purified (>95% pure) preparation from Harvard Medical School and a secondary assay was used to evaluate compounds. This assay couples the formation of pyruvate from hPK-M2 using lactate dehydrogenase (LDH) and NADH. The depletion of NADH is followed in a fluorescent-based kinetic assay that follows the formation of pyruvate to lactate, as catalyzed LDH (described by Hannaert et al., 2002)1 Pyruvate kinase substrates, PEP and ADP, were present in the assay at 0.1 mM and 4 mM respectively. In this kinetic assay initial rates were determined by following the fluorescence of NADH depletion.
NCGC Assay Protocol Summary: Three uL of substrate mix (final concentration, 50 mM Tris-Cl pH 8.0, 200 mM KCl, 15 mM MgCl2, 0.1 mM PEP, 4.0 mM ADP, and 0.2 mM NADH) was dispensed into black-solid 1536 well plates. 23 nL of compounds were delivered by a pin tool and 1 uL of enzyme mix (final concentrations, 10 nM hPK-M2 and 1 uM of LDH) was added. Plates were immediately placed in ViewLux (Perkin Elmer) and NADH fluorescence was determined at 30 second exposure intervals for between 3 and 6 minutes. Data were normalized to the uninhibited and EC100 activation using known activators such as fructose-bis-phosphate.
Take `C=Cc1cc(F)c(S(=O)(=O)N2CCN(S(=O)(=O)c3ccc4c(c3)OCCO4)CC2)cc1F`: the Potency was 2000 nM (active).
Consider `COc1ccc(Cn2ncc3c4sc(C)cc4n(C)c3c2=O)cc1F`, for which the Potency is 1120 nM (active).
Take `Nc1ccc(S(=O)(=O)N2CCN(S(=O)(=O)c3ccc4c(c3)OCCO4)CC2)cc1`: the Potency is 163 nM (active).
The result for `Cc1ccc(Cn2ncc3c4sc(C)cc4n(C)c3c2=O)c(C)c1` reads 1780 nM (active); that for `Cc1cc2c(s1)c1cnn(Cc3ccc(C(C)C)cc3)c(=O)c1n2C`, 4470 nM (active).
Take `CC(C)c1cc2c(s1)c1cnn(Cc3ccccc3F)c(=O)c1n2C`: the Potency is 1410 nM (active).
`COc1cc(F)c(S(=O)(=O)N2CCN(S(=O)(=O)c3ccc(N)cc3)CC2)c(F)c1`: the Potency was 183 nM (active).
The result for `O=S(=O)(NCCNS(=O)(=O)c1c(F)cccc1F)c1ccc2c(c1)OCCO2` reads “inactive”; that for `Cc1cc2c(s1)c1c(C)nn(Cc3ccc(F)cc3)c(=O)c1n2C`, 2820 nM (active).
As for `COC(=O)c1cc2c(s1)c1cnn(Cc3ccccc3F)c(=O)c1n2C`, the Potency was 355 nM (active).
Regarding `COc1cc(F)c(S(=O)(=O)N2CCCN(S(=O)(=O)c3cccc(NC(C)=O)c3)CC2)c(F)c1`, the Potency is 2910 nM (active).
For `O=S(=O)(c1ccc2c(c1)OCCO2)N1CCN(S(=O)(=O)c2ccc3c(c2)OCCO3)CC1`, the Potency is 398 nM (active).
`Cc1cc2[nH]c3c(=O)n(Cc4ccccc4F)ncc3c2s1`: the Potency is 708 nM (active).
With `COc1cc(F)c(S(=O)(=O)N2CCN(S(=O)(=O)c3cccc(NC(C)=O)c3)CC2)c(F)c1` the figure was 1030 nM (active).
With `O=S(=O)(c1ccc2c(c1)OCCCO2)N1CCN(S(=O)(=O)c2c(F)cccc2F)CC1`, the Potency is 501 nM (active).
With `CS(=O)(=O)Nc1cccc(-c2cc(F)c(S(=O)(=O)N3CCN(S(=O)(=O)c4ccc5c(c4)OCCO5)CC3)cc2F)c1`, the Potency entry was “inactive”.
The result for `COc1cc(F)c(S(=O)(=O)N2CCN(S(=O)(=O)c3cccs3)CC2)c(F)c1` reads 51.7 nM (active); that for `CSc1cc2c(s1)c1cnn(Cc3ccccc3F)c(=O)c1n2C`, 708 nM (active); that for `O=S(=O)(c1ccc2c(c1)OCCO2)N1CCN(S(=O)(=O)c2cc(F)c(Br)cc2F)CC1`, 708 nM (active).
`C=CCc1cc(F)c(S(=O)(=O)N2CCN(S(=O)(=O)c3ccc4c(c3)OCCO4)CC2)cc1F`: the Potency was 2000 nM (active).
Turning to `O=S(=O)(c1c(F)cccc1F)N1CCN(S(=O)(=O)c2c(F)cccc2F)CC1`, the Potency was 126 nM (active).
Take `Cn1c2cc(Br)sc2c2cnn(Cc3ccc(F)cc3)c(=O)c21`: the Potency was 794 nM (active).
With `O=C1CN(S(=O)(=O)c2ccc3c(c2)OCCO3)CCN1S(=O)(=O)c1c(F)cccc1F` the figure was 2820 nM (active); with `Nc1ccc(S(=O)(=O)N2CCN(S(=O)(=O)c3c(F)cccc3F)CC2)cc1`, 410 nM (active).
On to `CC(=O)Nc1ccc(S(=O)(=O)N2CCN(S(=O)(=O)c3ccc4c(c3)OCCO4)CC2)cc1`, for which the Potency was 919 nM (active).
Turning to `COc1cc(F)c(S(=O)(=O)N2CCN(S(=O)(=O)c3ccco3)CC2)c(F)c1`, the Potency was 116 nM (active).
For `COc1cc(F)c(S(=O)(=O)N2CCN(S(=O)(=O)c3ccc(NC(C)=O)cc3)CC2)c(F)c1`, the Potency is 14600 nM (active).
`O=S(=O)(c1ccccc1)N1CCN(S(=O)(=O)c2ccc3c(c2)OCCO3)CC1`: the Potency is 447 nM (active).
Consider `C[C@@H]1CN(S(=O)(=O)c2ccc3c(c2)OCCO3)CCN1S(=O)(=O)c1c(F)cccc1F`, for which the Potency was 3550 nM (active).
With `C[C@H]1CN(S(=O)(=O)c2ccc3c(c2)OCCO3)CCN1S(=O)(=O)c1c(F)cccc1F` the figure was 5010 nM (active); with `O=S(=O)(c1ccc2c(c1)OCCO2)N1CCN(S(=O)(=O)c2cc(F)c(F)cc2F)CC1`, 562 nM (active).
Turning to `Cn1c2cc(CO)sc2c2cnn(Cc3ccccc3F)c(=O)c21`, the Potency is 141 nM (active).
As to `COC(=O)c1cc(F)c(S(=O)(=O)N2CCN(S(=O)(=O)c3ccc4c(c3)OCCO4)CC2)cc1F`, the Potency was 355 nM (active).
Regarding `Cn1c2cc(S(C)(=O)=O)sc2c2cnn(Cc3ccccc3F)c(=O)c21`, the Potency is 447 nM (active).
With `COCCCc1cc(F)c(S(=O)(=O)N2CCN(S(=O)(=O)c3ccc4c(c3)OCCO4)CC2)cc1F` the figure was 3160 nM (active); with `O=S(=O)(c1ccc(Cl)cc1)N1CCN(S(=O)(=O)c2ccc3c(c2)OCCO3)CC1`, 1120 nM (active); with `Cc1nc2ccc(S(=O)(=O)N3CCN(S(=O)(=O)c4c(F)cccc4F)CC3)cc2s1`, 631 nM (active).
Turning to `O=S(=O)(c1cccc(O)c1)N1CCN(S(=O)(=O)c2c(F)cccc2F)CC1`, the Potency is 183 nM (active).
Consider `COc1cc(F)c(S(=O)(=O)N2CCN(S(=O)(=O)c3ccc4c(c3)OCCO4)CC2)c(F)c1`, for which the Potency is 562 nM (active).
The result for `COc1cc(F)c(S(=O)(=O)N2CCCN(S(=O)(=O)c3ccc(NC(C)=O)cc3)CC2)c(F)c1` reads 6510 nM (active).

(Values after PubChem BioAssay AID1540 (National Center for Advancing Translational Sciences (NCATS), 2009).)
